# Measurements from article PMC4552634, “A New Set of Chemical Starting Points with Plasmodium falciparum Transmission-Blocking Potential for Antimalarial Drug Discovery” (PLoS ONE, 2015).
# Screen size: about 13,000 compounds; about 3,200 (25%) showed an effect of 50% or more. The list shows a part of the results.
# Test system: P. falciparum stage V gametocytes
# Set-up: BacTiter-Glo ATP luminescence viability of purified stage V gametocytes in 384-well plates, per cent inhibition versus DMSO
# Settings: 48 h, 5 µM; inhibitor
row,SMILES,% Inhibition [%]
1,Cc1onc(-c2c(Cl)cccc2Cl)c1C(=O)N1CCc2cc3nccc(N4CCN5CCC[C@H]5C4)c3cc21 [TCMDC-140048],3.329
2,OCCCCCCNc1nc(NCc2ccccc2-c2ccc(C(F)(F)F)cc2)nc(N2CCNCC2)n1 [TCMDC-134126],66.94
3,CCCN(CC)CCOC(=O)c1ccccc1 [TCMDC-131376],17.72
4,O=c1cc(NCCCNC2CCCc3c2ccc2ccccc32)[nH]c2ccccc12 (stereo not drawn) [TCMDC-139366],0.6782
5,CCCCC(CC)CN1C(=O)C(c2ccccc2)(c2ccccc2)N=C1N (stereo not drawn) [TCMDC-136814],-93.32
6,CS(=O)(=O)c1ccccc1CNC(=O)c1ccc(-c2cccc(-c3nc4cc(C(F)(F)F)ccc4[nH]3)c2)cc1 [TCMDC-132504],-46.91
7,CC1CN(CC(O)Cn2c3ccc(Br)cc3c3cc(Br)ccc32)CC(C)O1 (stereo not drawn) [TCMDC-124072],94.88
8,O=C(NCCCN1CCOCC1)c1cccc(Nc2nccc(Nc3ccc(Oc4ccccc4)cc3)n2)c1 [TCMDC-138604],68.84
9,Cc1cccc2nc(-c3ccc(-c4ccc(CN5CCC(N)C5)cc4)s3)[nH]c12.O=C(O)C(F)(F)F (stereo not drawn) [TCMDC-133862],94.82
10,Cc1onc(-c2ccccc2Cl)c1C(=O)Nc1cc(Cl)c(Cl)cc1Cl [TCMDC-123514],9.365
11,Cc1ccc(-n2cc(CNCCCn3ccnc3)c(-c3cccc(C)c3)n2)cc1 [TCMDC-124630],80.81
12,O=C(NC1CCN(Cc2ccccc2)CC1)c1ccc(-c2nc3cc(Cl)c(Cl)cc3[nH]2)c(F)c1 [TCMDC-140083],2.132
13,COc1ccc(OC)c2c1CCN(CCN1CCC(C(=O)Nc3ccc(C(=O)Nc4ccc(Cl)cc4)cc3)CC1)C2 [TCMDC-138820],2.402
14,COc1ccc(-c2cccc(NC(=O)c3ccc(C#N)cc3)c2)cc1CN1CCN(C)CC1 [TCMDC-132612],-15.47
15,Nc1nc(N)c(-c2ccccc2)c(=O)[nH]1 [TCMDC-137349],4.514
16,O=C(Nc1ccc(OC2CCN(Cc3ccccc3)C2)c(Cl)c1)c1ccco1 (stereo not drawn) [TCMDC-133971],37.01
17,COc1ccc(Nc2nccc(NCCNC(=O)Nc3ccccc3F)n2)cc1 [TCMDC-133645],-48.4
18,O=C(Nc1ccc(Cl)cc1)N1CCN(C2CCCCC2)CC1 [TCMDC-125819],10
19,Cc1ncccc1C(=O)Nc1cccc(-c2cccc(-c3nc4c(C)cccc4[nH]3)c2)c1 [TCMDC-136861],-23.88
20,CC(C)COc1ccc(Cl)cc1Nc1nc(-c2nc3ccccc3[nH]2)cs1 [TCMDC-137041],2.246
21,Cc1ccc2[nH]c3c(NCCCN4CCOCC4)ncnc3c2c1 [TCMDC-124068],-37.8
22,CC(CON1C(N)=NC(N)=NC1(C)C)c1ccc(Cl)cc1Cl (stereo not drawn) [TCMDC-131687],1.916
23,OC(c1cccc2ccccc12)C1CN(CCc2ccccc2)CCC1(O)c1ccccc1 (stereo not drawn) [TCMDC-131998],42.45

row,SMILES,% Inhibition [%]
1,O=C(Nc1cccc(-c2cccc(-c3nc4ccc(F)cc4[nH]3)c2)c1)c1ccoc1 [TCMDC-136841],83.89
2,O=C(c1ccc(OCCn2ccnc2)cc1)N1CCC(c2ccc(Br)cc2)C1 (stereo not drawn) [TCMDC-134837],38.05
3,CCCn1c(Sc2ccc(C#N)c([N+](=O)[O-])c2)nnc1-c1ccc(Cl)cc1 [TCMDC-135581],50.77
4,O=C(Nc1cccc(-c2cccc(-c3nc4ccc(F)cc4[nH]3)c2)c1)c1ccncc1 [TCMDC-136959],85.81
5,Cc1ccnc(NC(c2ccc(Cl)c([N+](=O)[O-])c2)c2ccc3cccnc3c2O)c1 (stereo not drawn) [TCMDC-123691],121
6,COC(=O)C(=O)c1c(-c2ccccc2)c(-c2ccc(OC)c(OC)c2)c2c3cc(OC)c(OC)cc3ccn12 [TCMDC-125088],26.26
7,CCCc1ccc(S(=O)(=O)NC2CCN(c3ccnc(Nc4ccc(OC)cc4)n3)C2)cc1 (stereo not drawn) [TCMDC-133613],30.72
8,Cc1cccc(C(=O)NC(NC(=S)Nc2ccc([N+](=O)[O-])cc2)C(Cl)(Cl)Cl)c1 (stereo not drawn) [TCMDC-124177],26.63
9,CCC(NCc1ccc(-c2cncc(C(=O)NCC(C)C)c2)cc1)c1ccccc1 (stereo not drawn) [TCMDC-134237],15.84
10,Cc1cc(C(=O)CN2C(=O)NC3(CCCc4ccccc43)C2=O)c(C)n1Cc1ccco1 (stereo not drawn) [TCMDC-124502],2.781
11,O=C(c1cc(-c2ccco2)[nH]n1)N1CCN(S(=O)(=O)c2ccc(Br)cc2)CC1 [TCMDC-124699],-28.22
12,Cn1cncc1-c1cc2c(Nc3ccc(OCc4ccccc4)cc3)ncnc2cn1 [TCMDC-137188],-27.44
13,N=C(N)NN=CC(=O)Nc1ccc(C(F)(F)F)cc1 [TCMDC-137560],10.99
14,N#Cc1cccc(C(O)CN(Cc2ccccc2)Cc2ccccc2)c1 (stereo not drawn) [TCMDC-131250],62.4
15,Cc1ccccc1C1CCN(C2CCC(NC(=O)c3cc(-c4ccccc4)oc3C)CC2)CC1 (stereo not drawn) [TCMDC-134112],-36.13
16,COc1ccc(-n2ccnc2)cc1CNC1CCN(CC2Cn3c(=O)ccc4ccc(F)c2c43)CC1 (stereo not drawn) [TCMDC-134407],-10.31
17,Cc1cc(N2CCCCC2)nc2ccc(NC(=O)c3cncc(Br)c3)cc12 [TCMDC-124421],17.06
18,COc1ccccc1-c1ccc(C(=O)NCC2CCCN(Cc3cccc(C(F)(F)F)c3)C2)s1 (stereo not drawn) [TCMDC-134360],55.62
19,Cc1ccc(O)c(-c2cc(C(=O)Nc3ccc(S(=O)(=O)N4CCCC(C)C4)cc3)[nH]n2)c1 (stereo not drawn) [TCMDC-125202],-32.7
20,CCN(CC)CCCN(CCCN(CC)CC)c1cc(C)nc(Nc2ccc3cc(Br)ccc3c2)n1 [TCMDC-137611],92.7
21,CN(Cc1ccccc1)C1CCCN(c2cc(NC(=O)c3ccc(F)cc3)ccn2)C1 (stereo not drawn) [TCMDC-135021],-22.03
22,Cc1cc2[nH]c(-c3ccc(C(=O)NCCCN4CCN(c5cccc(Cl)c5)CC4)cc3)nc2cc1Cl [TCMDC-140027],-17.26
